The nature of assay [1]: qHTS assay to identify small molecule antagonists of the thyroid receptor (TR) signaling pathway - cell viability counter screen (AID 743064). Note: nearly all actives have a fitted effect of over 50% in size. Note: potency is the fitted concentration of half-maximal effect. Particulars: GH3.TRE-Luc viability, CellTiter-Fluor, 24 h; series mostly up to 70.3 µM. The method, boiled down:
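Rat GH3 pituitary tumor cells stably expressing two TR response elements driving luciferase were plated, rested 4 h, then dosed with library compounds and T3 (1 nM final). After 23.5 h at 37 °C, CellTiter-Fluor was added for 30 min and fluorescence recorded.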

In assay [2] the test system is thyroid hormone receptor (rat, GH3 cells). Put plainly: qHTS assay to identify small molecule agonists of the thyroid receptor (TR) signaling pathway (AID 743066; calls by dose curve). Particulars: GH3.TRE-Luc cells, TR agonist luciferase, 24 h; series mostly up to 83.9 µM.
The nature of assay [3]: qHTS assay to identify small molecule antagonists of the estrogen receptor alpha (ER-alpha) signaling pathway - cell viability counter screen (AID 743074; calls by dose curve;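 note: HEK293 cells carrying ER-alpha-UAS-bla reporter stimulated with 17beta-estradiol; nearly all actives have a fitted effect of over 45% in size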; note: potency is the fitted concentration of half-maximal effect). The conditions noted are these: ERalpha-bla HEK293 viability, CellTiter-Glo luminescence, 18 h; series mostly up to 69.4 µM. In general terms: Quantitative high-throughput screening tests each substance at several concentrations.

Assay [4] in a line: qHTS assay to identify small molecule antagonists of the estrogen receptor alpha (ER-alpha) signaling pathway using the BG1 cell line - cell viability counter screen (AID 743081).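 Note: compound given together with 17beta-estradiol as the ER stimulus; nearly all actives have a fitted effect of over 45% in size.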 Note: potency is the fitted concentration of half-maximal effect. The conditions noted are these: BG1Luc4E2 viability, CellTiter-Fluor, 22 h; series mostly up to 70.3 µM.
In another assay the target is Aromatase (Homo sapiens) (UniProt P11511). Kind of assay: qHTS assay to identify aromatase inhibitors (AID 743083). Note: nearly all actives have a fitted effect of over 55% in size. Note: potency is the fitted concentration of half-maximal effect. The conditions noted are these: MCF-7 aro ERE, testosterone-driven ERE luciferase, 24 h; series mostly up to 70.3 µM.
Assay [5] concerns the target Estrogen receptor (Homo sapiens) (UniProt P03372). Kind of assay: qHTS assay to identify small molecule agonists of the estrogen receptor alpha (ER-alpha) signaling pathway (AID 743075; calls by dose curve;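 note: HEK293 GripTite cells with ER-alpha and UAS-driven beta-lactamase reporter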). The conditions noted are these: HEK293 ER-alpha-UAS-bla, beta-lactamase FRET ratio, 18 h; series mostly up to 70.1 µM.
Assay [6] has the same target. Put plainly: qHTS assay to identify small molecule agonists of the estrogen receptor alpha (ER-alpha) signaling pathway using the BG1 cell line (AID 743079). Note: nearly all actives have a fitted effect of over 20% in size. Note: potency is the fitted concentration of half-maximal effect. The conditions noted are these: BG1Luc4E2 cells, ERE-luciferase agonist, 22 h; series mostly up to 70.3 µM.
For assay [7] the target is unchanged. Put plainly: qHTS assay to identify small molecule antagonists of the estrogen receptor alpha (ER-alpha) signaling pathway (AID 743069; active = well fitted curve in the direction sought with a large enough effect in the signal ratio in the repeat runs, not every such curve was filed as active; the % refers to the signal ratio). Particulars: HEK293 ER-alpha-UAS-bla, beta-lactamase ratio, antagonist mode; series mostly up to 69.4 µM. Summed up: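 A 17beta-estradiol challenge was applied right after compound transfer to ER-alpha-UAS-bla HEK293 cells previously kept in charcoal-stripped serum. Plates stood 18 hr at 37C and 5% CO2; fluorescence was read following 2 hr FRET substrate loading at room temperature.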

A short description of assay [8]: qHTS assay to identify small molecule antagonists of the estrogen receptor alpha (ER-alpha) signaling pathway using the BG1 cell line (AID 743080; calls by dose curve;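 note: BG1 cells stimulated with 17beta-estradiol alongside compound; nearly all actives have a fitted effect of over 25% in size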; note: potency is the fitted concentration of half-maximal effect). The conditions noted are these: BG1Luc4E2 ERE-luciferase antagonist mode, luminescence; series mostly up to 70.3 µM. The method, boiled down:
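Seeding, 24 h rest, compound transfer from DMSO, 17beta-estradiol addition, 21.5 h incubation, CellTiter-Fluor (30 min, 37 C), then ONE-Glo (30 min, room temperature): this sequence was run on BG1-Luc-4E2 reporter cells.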

A short description of assay [9]: qHTS assay to identify small molecule antagonists of the thyroid receptor (TR) signaling pathway (AID 743065). Note: nearly all actives have a fitted effect of over 55% in size. Particulars: GH3.TRE-Luc, T3-stimulated luciferase inhibition, 23.5 h; series mostly up to 70.3 µM. The method, boiled down: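 GH3.TRE-Luc rat pituitary cells carrying two TR response elements driving luciferase were plated for 4 h, given compound plus 1 nM T3 (final), and incubated 23.5 h at 37 C. ONE-Glo luminescence measured reporter inhibition; CellTiter-Fluor fluorescence tracked cytotoxicity.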

“And” between values parts separate entries of the source, which are not always exact repeats. Equal entries are not always repeated. Records with an inconclusive call do not appear. Where a structure was tested more than once in an assay, its records may differ in their call. The source made the active and inactive calls. Unless noted, calls come from the whole dose curve; as a rule, active = well fitted curve in the direction sought with a large enough effect in the repeat runs; inconclusive = weak or mixed curves; inactive = no such curve, though single readings can be large; an effect the other way counts as inactive or inconclusive.

Chain of Estrogen receptor (Homo sapiens) (P03372 whole entry, looked up): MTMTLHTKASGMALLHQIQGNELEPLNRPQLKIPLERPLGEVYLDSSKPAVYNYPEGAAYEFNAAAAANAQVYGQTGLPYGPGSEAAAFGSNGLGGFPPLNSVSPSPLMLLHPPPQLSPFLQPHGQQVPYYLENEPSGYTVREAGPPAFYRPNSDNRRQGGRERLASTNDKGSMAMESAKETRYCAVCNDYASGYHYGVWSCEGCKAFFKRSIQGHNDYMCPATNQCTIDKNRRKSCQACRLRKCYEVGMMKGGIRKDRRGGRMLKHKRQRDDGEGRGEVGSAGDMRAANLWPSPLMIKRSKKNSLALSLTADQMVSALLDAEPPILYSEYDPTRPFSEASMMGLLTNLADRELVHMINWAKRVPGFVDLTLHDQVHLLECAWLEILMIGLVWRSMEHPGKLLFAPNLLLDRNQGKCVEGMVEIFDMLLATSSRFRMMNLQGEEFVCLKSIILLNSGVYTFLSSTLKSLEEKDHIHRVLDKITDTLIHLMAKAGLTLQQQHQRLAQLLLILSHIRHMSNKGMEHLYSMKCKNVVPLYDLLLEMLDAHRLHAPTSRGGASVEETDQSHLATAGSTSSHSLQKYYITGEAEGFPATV
Chain of Aromatase (Homo sapiens) (P11511 whole entry, looked up): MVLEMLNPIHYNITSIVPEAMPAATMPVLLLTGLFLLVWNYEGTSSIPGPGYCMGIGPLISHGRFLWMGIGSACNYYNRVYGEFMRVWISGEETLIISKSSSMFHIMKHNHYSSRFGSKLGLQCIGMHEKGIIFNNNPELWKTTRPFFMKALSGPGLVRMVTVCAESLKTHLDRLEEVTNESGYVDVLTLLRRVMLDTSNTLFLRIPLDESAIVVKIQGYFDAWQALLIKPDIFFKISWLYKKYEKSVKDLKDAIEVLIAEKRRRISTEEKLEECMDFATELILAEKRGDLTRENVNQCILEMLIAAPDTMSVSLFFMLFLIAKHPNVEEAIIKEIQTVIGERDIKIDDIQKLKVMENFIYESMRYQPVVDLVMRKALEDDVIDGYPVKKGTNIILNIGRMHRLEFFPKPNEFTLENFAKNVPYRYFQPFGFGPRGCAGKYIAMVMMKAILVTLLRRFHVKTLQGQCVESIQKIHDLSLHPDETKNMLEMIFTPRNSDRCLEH

In the case of `O=CCc1ccccc1`, the Potency result (in assay [1]; in assay [2]; in [3]; in assay [4]; with Aromatase (Homo sapiens)) was “inactive” each time.

As to `c1cc(N(CC2CO2)CC2CO2)ccc1OCC1CO1` (stereo not given), the Potency in assay [1] was 19.4 µM (active) and 27.3 µM (active); in the assay with Aromatase (Homo sapiens), 24.4 µM (active) and 54.5 µM (active). For the same compound, the Potency entry in assay [2], in assay [3], in assay [5], in assay [6] and in assay [4] was “inactive” in each case.

Turning to `CC(=O)O[C@]1(C(C)=O)CC[C@H]2[C@@H]3C=C(Cl)C4=CC(=O)[C@@H]5C[C@@H]5[C@]4(C)[C@H]3CC[C@@]21C`, the Potency entry is “inactive and 54.4 µM (active)” in assay [1]; “inactive and 54.4 µM (active)” with Aromatase (Homo sapiens). Also, the Potency result in assay [2], in [3] and in [4] was “inactive” in each case.

As to `CCCCCCCCCC(=O)OC`, the Potency result (in [1]; in assay [2]; in assay [3]; in assay [4]; with Aromatase (Homo sapiens)) was “inactive” throughout.

Take `CC(C)OC(=O)C(C)(C)Oc1ccc(C(=O)c2ccc(Cl)cc2)cc1`: the Potency result in [7], in assay [3], in [5], in assay [6] and in [4] was “inactive” throughout. The Potency result is “inactive and 61.1 µM (active)” in [8]; “inactive and 68.6 µM (active)” with Aromatase (Homo sapiens).

For the compound `CC(=O)C1(C)CC2=C(CCCC2(C)C)CC1C` (stereo not given), the Potency result (in assay [1]; in assay [2]; in assay [3]; in assay [4]; with Aromatase (Homo sapiens)) was “inactive” in each case.

For `C=C(C)C1CC=C(C)CC1` (stereo not given), the Potency result in assay [1], in assay [7], in [3], in assay [5], in assay [6] and in [8] was “inactive” each time. Besides, the Potency result (in assay [4]; in the assay with Aromatase (Homo sapiens)) was “inactive” in each case.

In the case of `CN(C)C(=N)N=C(N)N`, the Potency result in [1], in [2], in [3] and in [4] was “inactive” throughout.

For `Cc1cc2nc3c(=O)[nH]c(=O)nc-3n(C[C@H](O)[C@H](O)[C@H](O)CO)c2cc1C`, the Potency entry in [9], in assay [2] and in assay [3] was “inactive” in each case.

Consider `Brc1cc(Oc2cc(Br)c(Br)c(Br)c2Br)c(Br)c(Br)c1Br`, for which the Potency entry (in assay [1]; in assay [2]; in [3]; in assay [4]; with Aromatase (Homo sapiens)) was “inactive” each time.

`O=C(c1ccccc1)c1ccccc1O`: the Potency result in assay [1], in assay [2], in [3] and in [4] was “inactive” each time. Further, the Potency result with Aromatase (Homo sapiens) was “inactive and 27.3 µM (active)”.

As for `COc1ccc(OC)c(C(O)CNC(=O)CN)c1` (stereo not given), the Potency result in assay [7], in assay [3], in assay [5], in [6], in assay [8] and in [4] was “inactive” in each case. The Potency entry in the assay with Aromatase (Homo sapiens) is “inactive”.

Consider `Nc1ncnc2nc[nH]c12`, for which the Potency entry in [7], in assay [3], in assay [5], in assay [6], in assay [8] and in assay [4] was “inactive” throughout. Further, the Potency entry in the assay with Aromatase (Homo sapiens) was “inactive”.

Consider `CC(C)Oc1ccc2c(=O)c(-c3ccccc3)coc2c1`, for which the Potency entry (in assay [4]; in the assay with Aromatase (Homo sapiens)) was “inactive” each time.

As to `Cc1ncc[nH]1`, the Potency entry (in assay [1]; in assay [2]; in assay [3]; in assay [4]; with Aromatase (Homo sapiens)) was “inactive” in each case.

As to `CN(C)c1nc(N(C)C)nc(N(C)C)n1`, the Potency result in assay [1], in assay [3] and in assay [4] was “inactive” throughout.

Turning to `CCC(C)(O)CCCC(C)C` (stereo not given), the Potency entry in assay [2], in [7], in assay [3], in assay [5], in assay [6] and in [8] was “inactive” throughout. Also, the Potency entry (in [4]; with Aromatase (Homo sapiens)) was “inactive” in each case.

With `CCCC(=O)O`, the Potency result (in assay [1]; in [3]; in [4]; with Aromatase (Homo sapiens)) was “inactive” throughout.

In the case of `C[Si](C)(C)O[Si](C)(C)C`, the Potency entry (in assay [1]; in assay [2]; in [3]; in assay [4]; with Aromatase (Homo sapiens)) was “inactive” throughout.

Turning to `CNCCCC12CCC(c3ccccc31)c1ccccc12`, the Potency in [1] was 11.9 µM (active) and 4.86 µM (active); in assay [3], “inactive and 49 µM (active)”; with Aromatase (Homo sapiens), “inactive and 30.6 µM (active)”. Moreover, the Potency entry in [5], in [6] and in assay [4] was “inactive” in each case.

For `O=C1c2cccc(O)c2C(=O)c2c(O)cccc21`, the Potency result (in assay [1]; in [2]; in [3]; with Aromatase (Homo sapiens)) was “inactive” each time.

In the case of `O=C(O)c1ccccc1Nc1cccc(C(F)(F)F)c1`, the Potency entry in assay [1], in assay [2], in assay [3], in assay [5], in assay [6] and in assay [8] was “inactive” in each case. Further, the Potency result (in assay [4]; in the assay with Aromatase (Homo sapiens)) was “inactive” throughout.

With `Cc1ccc(C(=O)c2cc(O)c(O)c([N+](=O)[O-])c2)cc1`, the Potency result was “inactive and 61.1 µM (active)” in assay [1]; 33.5 µM (active) and 54.5 µM (active) in assay [4]. In addition, the Potency result in assay [2] is “inactive”.

As to `c1ccc(Nc2ccccc2)cc1`, the Potency entry (in assay [1]; in [3]; in assay [4]; with Aromatase (Homo sapiens)) was “inactive” each time.

As for `Nc1ccccc1N`, the Potency entry in [1], in assay [2], in assay [3], in assay [5], in [6] and in [8] was “inactive” each time. Besides, in the assay with Aromatase (Homo sapiens), the Potency entry was “inactive”.

Regarding `Cc1c(OCC(F)(F)F)ccnc1CS(=O)c1nc2ccccc2[nH]1` (stereo not given), the Potency result (in assay [1]; in [3]; in assay [4]; in the assay with Aromatase (Homo sapiens)) was “inactive” each time.

For `O=[N+]([O-])c1ccc2c(c1)Cc1ccccc1-2`, the Potency entry in assay [9], in assay [2], in assay [7], in assay [3], in assay [5] and in [8] was “inactive” each time. Also, the Potency result (in assay [4]; with Aromatase (Homo sapiens)) was “inactive” in each case. For the same compound, the Potency in [6] is 13.7 µM (active).

Source of the values: PubChem BioAssay (Tox21).
